Source: PubChem (several laboratories)
Only some compounds are listed: those with a hit (about 5.1% of all), similar ones and a draw of the others.
RAM network inh – blocks the yeast RAM network | S. cerevisiae dse1pr::URA3 reporter, 5-FOA growth OD615, 2 d; analog-sensitive cbk1-as2 kinase mutant strain | AID 868 | inhibition, % at 50 µM | 190,000 compounds, 1.8% hits;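 active means inhibition above a set limit, 3 SD over mean compound inhibition, cut at about 8.4% in these data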;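 further: 0% = DMSO-only wells with no growth and 100% = 10 µM 1-NA-PP1 full growth; inhibition rescues growth on 5-FOA so higher OD means more RAM inhibition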
S1P4 antagonist – antagonists of human S1P4 receptor. S1P4-expressing cells, antagonist mode, reporter read-out. O95977. 220,000 compounds, 0.26% hits. inhibition, % at 4.98 µM; in the data active means inhibition above about 29%;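 further: 0% = wells stimulated with agonist and 100% = vehicle wells without agonist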
ROMK mod – modulators of human ROMK potassium channel. 130,000 compounds, 2% hits. P48048. B-score at 10 µM. Tet-inducible ROMK, thallium flux fluorescence; actives lie on both sides;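 active means signal ratio slope over the read window, or its plate-corrected B-score, at least 3 SD from the plate mean, either direction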;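 further: B-score of the F/F0 ratio slope over 7 to 12 s after thallium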
S1P4 ag – human S1P4 receptor agonism. O95977. 220,000 compounds, 0.35% hits. S1P4-expressing cell line, agonist reporter assay. activation, % at 4.98 µM; in the data active means activation above about 11%;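 further: 0% = DMSO vehicle and 100% = reference agonist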
KCC2 mod – KCC2 (human) Cl- transport modulation; KCC2 cells, thallium flux FluoZin-2 fluorescence; B-score of Tl+ flux slope (higher = more flux/activation; lower = inhibition) at 10 µM; Q9H2X9; AID 1456; 190,000 compounds, 2.2% hits;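 active means thallium flux slope and its plate-corrected score both differing from the plate sample mean at a set confidence after two filtering rounds, in either direction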;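 further: slope of fluorescence scaled to starting intensity during 10 to 20 s after thallium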
S1P3 antagonist – S1P3 (human) receptor antagonism | Q99500 | CHO S1P3 NFAT-BLA reporter, FRET fluorescence, antagonist mode | inhibition, % at 4.98 µM | 170,000 compounds, 0.27% hits;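 active means inhibition above the plate cutoff, the mean inhibition of test wells on that plate plus 3 SD, cut at about 28% in these data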;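 further: cells challenged with S1P at its EC80 of 0.8 µM; blue over green emission ratio from cleaved BLA substrate after 4 h stimulation; 0% = S1P-stimulated wells and 100% = unstimulated DMSO-only wells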
Target sequence (Q99500 whole entry, looked up): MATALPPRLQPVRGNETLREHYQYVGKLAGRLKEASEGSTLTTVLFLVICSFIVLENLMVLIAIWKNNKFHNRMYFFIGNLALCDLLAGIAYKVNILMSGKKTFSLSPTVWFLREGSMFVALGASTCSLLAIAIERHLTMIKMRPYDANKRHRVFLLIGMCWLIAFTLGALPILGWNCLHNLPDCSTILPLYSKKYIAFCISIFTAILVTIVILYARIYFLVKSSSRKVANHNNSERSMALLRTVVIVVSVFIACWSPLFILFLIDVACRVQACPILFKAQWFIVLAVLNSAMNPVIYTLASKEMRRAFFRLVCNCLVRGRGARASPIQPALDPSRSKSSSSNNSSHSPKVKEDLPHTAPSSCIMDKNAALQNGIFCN
The depositor's hits bear a star; i = inactive; · = no result shown.

SMILES	RAM network inh	S1P4 antagonist	ROMK mod	S1P4 ag	KCC2 mod	S1P3 antagonist
Clc1cccc(CSc2nnc(-c3sccc3-n3cccc3)o2)c1	8.9*	0.3	·	1.7	-0.0773	·
COc1ccc(S(=O)(=O)N/N=c2\oc3c(OC)cccc3cc2S(=O)(=O)c2ccc(C)cc2)cc1OC	10.9*	-7.0	-1.74	-1.0	-0.963	10.0
O=C(O)c1ccc2c(=O)n3cc(C(=O)c4ccccc4O)cc(Cl)c3nc2c1	·	-11.4	·	1.0	-2	0.1
CCCn1c(C)cc(/C=C(\C#N)C(=O)OCC(=O)Nc2cccc(OC)c2)c1C	8.9*	-11.5	-0.211	0.6	-0.275	-17.9
O=C(C1=NN(c2ccccc2)C2C(=O)N(c3cccc(Cl)c3)C(=O)C12)c1ccccc1 (centres undefined)	3.4	2.6	-0.152	-3.4	i	28.4*
CN(C(=O)COC(=O)CNC(=O)c1ccc(Cl)cc1Cl)c1ccccc1	0.2	-12.7	0.709	-1.0	-1.98	12.8
O=C(NCCN1CCOCC1)c1ccc(-c2ccccc2)cc1	2.2	7.0	·	-1.5	·	9.9
O=C(Nc1ccccc1N1CCN(c2ccc(F)cc2)CC1)c1ccccc1	0.7	-5.9	·	-0.8	-0.0482	62.3*
CCn1c(SCC(=O)Nc2oc(-c3ccccc3)c(-c3ccccc3)c2C#N)nnc1-c1ccco1	8.8*	8.4	·	-3.7	-1.95	0.8
COC(=O)c1sc(-c2ccccc2)cc1NC(=O)c1ccc(F)cc1	2.8	-8.6	·	-0.9	1.5	-0.8
CCn1c(=O)c2cc(C(=O)N3CCCC3)sc2c2ccccc21	1.0	-4.1	·	-1.4	-1.23	57.3*
Cc1ccc(C(=O)c2c(NC(=O)c3ccccc3C)sc(C)c2C)cc1	10.4*	0.3	·	-0.4	·	·
CN(CCC#N)C(=O)CSc1ncnc2sc(-c3ccccc3)cc12	1.0	-3.1	·	-0.1	0.556	25.7
O=C(Nc1ccccc1)C1=C[C@H](c2csc3ccccc23)C[C@H](OCCCCO)O1	10.8*	10.6	·	-1.7	-1.72	-1.0
COc1cccc2c1C(CO)N1C(C#N)C3CC(C(=O)O)C(C1C2)N3C (centres undefined)	·	93.6*	1.19	-0.1	-0.682	27.0
O=c1c2ccccc2[nH]c(=S)n1CCCN1CCN(C2CCCCC2)CC1	2.8	-3.5	-0.449	1.4	2.29	70.3*
O=C(NC(=S)Nc1ccccc1N1CCCC1)c1ccccc1[N+](=O)[O-]	0.1	12.6	·	-1.1	15.7*	-21.0
COc1ccc(-c2nnc(NC(=O)c3ccc(S(=O)(=O)N4COCC4(C)C)cc3)o2)cc1	5.2	-21.1	·	0.6	8.21*	-4.5
COc1c(Cl)cc(C(=O)Nc2ccccc2-c2ccccc2)cc1Cl	8.7*	11.6	·	-4.5	·	·
CCC(c1nnnn1CCc1ccccc1)N(Cc1ccco1)Cc1cc2cccc(C)c2[nH]c1=O (centres undefined)	2.1	-4.5	·	0.8	-0.262	41.9
O=c1c2ccccc2nc(SCc2ccccc2Cl)n1Cc1ccccc1	8.9*	10.4	·	2.0	·	·
O=C(N/N=C/C(Br)=C\c1ccccc1)c1n[nH]c2c1CCC2	-1.3	24.2	2.87	-1.1	-2.2	·
C[C@H](N)c1nnc(SCc2c(Cl)cccc2Cl)o1	0.9	2.5	·	0.5	·	·
O=[N+]([O-])c1ccc(N(c2ccccc2)c2ccccc2)cc1	10.0*	17.9	·	-0.2	2	·
CC1CCN(c2ccc(NC(=S)NC(=O)c3ccco3)cc2)CC1	-0.3	-14.7	·	1.8	25.3*	·
SMILES	RAM network inh	S1P4 antagonist	ROMK mod	S1P4 ag	KCC2 mod	S1P3 antagonist
C=C(C)C1CC=C(C)/C(=N/NC(=S)Nc2ccccc2)C1 (centres undefined)	5.9	-2.5	-0.00307	0.4	6.49*	4.8
COc1ccc(S(=O)(=O)/N=C2/C=CC(=O)C(C)=C2C)cc1	1.1	-7.3	·	-3.2	0.382	·
COc1ccc(CNC(=O)Cn2nnc(-c3ccc(NC(=O)C4CCCCC4)cc3)n2)cc1	9.0*	-27.1	·	2.4	0.621	-23.1
O=C(NCc1ccco1)C(=O)NCC(c1ccco1)N1CCOCC1 (centres undefined)	-0.5	-7.9	-0.000525	-1.0	-1.02	-15.5
CCOc1ccc(NC(=O)Nc2ccc3c(c2)N(C)C(=O)CS3)cc1	11.1*	-0.6	·	0.3	1.45	22.6
O=C(NC(=S)Nc1ccc(N2CCCCC2)cc1)c1ccco1	0.0	-15.2	·	2.7	71.8*	·
Cc1ccc(S(=O)(=O)c2c[nH]c3cc4c(cc3c2=O)OCO4)cc1	·	11.9	0.638	-1.6	1.81	12.3
COc1ccc(/C=C(/NC(=O)c2ccccc2)C(=O)NC2CCS(=O)(=O)C2)cc1 (centres undefined)	0.4	-30.4	0.0221	1.6	-0.302	8.1
O=S(=O)(c1ccc(NC(=S)NN=C2CCCCC2)cc1)N1CCOCC1	0.6	-26.2	0.777	0.5	-0.889	-7.7
O=S(=O)(Nc1ccccc1N1CCCCC1)c1ccc(Cl)s1	1.0	21.7	·	0.1	12.1*	·
Cc1cc(C(=O)Nc2sc3c(c2C#N)CCC3)no1	3.8	-27.1	1.02	2.0	1.23	20.1
COC(=O)[C@@]1(Cc2ccc(F)cc2)[C@H]2c3cc(C(=O)N(C)C)n(Cc4nc5ccccc5[nH]4)c3C[C@H]2CN1C(=O)c1ccccc1	0.4	12.3	-2.27	-0.1	0	8.2
COC(=O)c1sc(NC(=O)c2ccco2)nc1C	0.6	-24.1	·	0.6	0.588	-7.6
Cc1ccc2oc(-c3ccc(NC(=O)CC(C)C)cc3)nc2c1	7.2	13.7	·	0.2	-0.33	54.0*
CCOC(=O)C1=C(O)C(=O)N(c2ccc(S(N)(=O)=O)cc2)C1c1ccc(Cl)cc1 (centres undefined)	6.4	-14.3	·	-0.3	-0.617	·
COC(=O)c1ccc2c(c1)N(C)S(=O)(=O)c1cnc(SCC(=O)C(C)(C)C)nc1-2	·	3.7	·	1.1	-0.383	3.5
Cn1cc(/C=C2\SC(=S)N(NC(=O)c3ccccc3Cl)C2=O)c2ccccc21	4.2	-11.5	-0.324	1.9	-5.29*	-7.0
N/C(=N\OC(=O)c1ccccc1Cl)c1ccncc1	1.0	-0.6	-0.0699	-1.2	-0.147	-1.4
O=C(Cn1cncn1)N/N=C/c1ccc(Cl)cc1	1.4	-4.5	-0.0774	1.1	0.0662	10.6
COc1ccc(C2SCCN2S(=O)(=O)c2ccc(F)cc2)cc1OC (centres undefined)	0.5	-13.5	·	-2.1	-0.411	-21.1
COc1ccccc1-c1cc(C(F)(F)F)nc(NCc2cccs2)n1	10.0*	-7.6	0.0203	2.6	-0.158	-8.2
CC(/C=C/c1ccccc1)=N/NC(=O)Cn1nnc(N)n1	·	-0.7	0.00452	-0.3	-0.0271	-12.6
O=C(CO/N=C/c1ccc(OC(F)F)cc1)NC1CCCC1	0.7	-14.3	-0.987	1.8	-0.523	9.8
Cc1ccc(S(=O)(=O)NNC(=O)CCCCC(=O)NNS(=O)(=O)c2ccc(C)cc2)cc1	1.7	-5.3	-0.44	0.3	-1.13	-50.6
Oc1csc(Cc2nc(-c3ccc(-c4ccccc4)cc3)cs2)n1	4.7	-10.4	0.218	-3.1	·	·
